Rv3671c inh: inhibits the M. tuberculosis serine protease Rv3671c. 320,000 tested, 0.048% active. P9WHR9. AID 2606. inhibition, % at 5.96 µM; in the data active = inhibition above about 38%;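 note: extracellular domain of Rv3671c used as enzyme; 0% = enzyme with DMSO and 100% = no enzyme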
Target sequence (P9WHR9 whole entry, looked up, the tested form may be a part): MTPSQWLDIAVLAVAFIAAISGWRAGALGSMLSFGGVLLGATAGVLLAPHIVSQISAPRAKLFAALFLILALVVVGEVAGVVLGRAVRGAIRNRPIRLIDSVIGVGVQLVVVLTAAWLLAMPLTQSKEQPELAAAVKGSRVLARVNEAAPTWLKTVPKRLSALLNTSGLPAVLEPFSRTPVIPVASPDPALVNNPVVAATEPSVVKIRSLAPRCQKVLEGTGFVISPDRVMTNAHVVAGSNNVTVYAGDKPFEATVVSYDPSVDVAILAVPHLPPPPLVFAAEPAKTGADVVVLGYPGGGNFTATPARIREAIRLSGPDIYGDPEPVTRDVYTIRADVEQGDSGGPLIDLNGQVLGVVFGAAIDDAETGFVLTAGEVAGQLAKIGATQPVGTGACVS
PrP 5UTR inh: suppresses PrP 5' UTR mRNA reporter expression | cell-based PrP 5' UTR mRNA reporter, plate reader | inhibition, % (concentration not given with the values) | 340,000 tested, 0.35% active; in the data active = inhibition above about 52%; note: 0 = median of the neutral control wells
BJeLR viability: BJeLR cell viability loss. BJeLR (HRASV12) viability, CellTiter-Glo ATP luminescence, 48 h. inhibition, % (no concentration beside the values). AID 1554. 300,000 tested, 0.17% active; in the data active = inhibition above about 50%
FadD28 FP inh: M. tuberculosis FadD28 bisubstrate binding inhibition. FadD28 bisubstrate probe binding, fluorescence polarization. inhibition, % at 12.5 µM. 360,000 tested, 0.22% active. AID 588549; in the data active = inhibition above about 8.5%, passing the limit was not always enough
RecA splice inh: Mtb RecA intein splicing inhibition; cell-free RecA intein splicing, fluorescence; inhibition, % (test concentration not listed); 290,000 tested, 0.75% active; AID 2221; P9WHJ3; in the data active = inhibition above about 30%;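 note: 0% = vehicle wells and 100% = reference inhibitor control wells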
UGM FP inh: blocks M. tuberculosis UGM enzyme; P9WIQ1; purified UGM, fluorescence polarization probe displacement; inhibition, % at 10 µM; 320,000 tested, 0.06% active; in the data active = inhibition above about 10%, passing the limit was not always enough
GFP chromophore: counter-screen: blocks GFP chromophore formation | shares compounds with RecA splice inh | cell-free GFP chromophore formation, fluorescence | EC50, µM | 2,100 tested, 83% active; call rule not given here
Active calls of the source: *; / = no result given. An excerpt weighted towards active compounds, which were near 1.3% of everything screened.

SMILES | Rv3671c inh | PrP 5UTR inh | BJeLR viability | FadD28 FP inh | RecA splice inh | UGM FP inh | GFP chromophore
CC(C)C(=O)N1CCN(c2nc(-c3ccccc3)c3c(c2C#N)CCCC3)CC1 | 11.2 | -11.4 | -2.1 | -1.4 | 31.0* | -0.7 | >38
O=C(NNC(=O)c1cccs1)c1ccc([N+](=O)[O-])cc1 | 3.6 | / | -7.4 | / | / | -2.1 | /
COc1ccc(OC)c(C2C(C#N)=C(N)Oc3c2c(C)nn3-c2cccc(Cl)c2)c1 (configuration not stated) | -26.8 | -10.7 | -0.2 | -1.2 | 37.4* | 2.3 | 37.8*
Cc1ccc(-c2nc(CN3CCCC(C(=O)N4CCOCC4)C3)c(C)o2)cc1 (configuration not stated) | 1.0 | -14.7 | -1.6 | 0.8 | 43.7* | -0.3 | >38
CCOC(=O)C1Nc2c(F)cc(C)cc2C2c3ccccc3CC12 (configuration not stated) | -9.2 | -10.1 | -1.4 | -1.1 | 45.0* | 0.2 | /
Cc1nn(-c2cccc(Cl)c2)c2c1C(c1cccnc1)C(C#N)=C(N)O2 (configuration not stated) | -157.7 | -5.4 | 7.6 | 2.8 | 34.7* | 0.6 | 21.3*
OC(Cc1ccccc1)c1ncc(-c2ccc3ccccc3c2)[nH]1 (configuration not stated) | / | / | / | -4.7 | / | / | /
COC(=O)C(O)(c1c(C)[nH]n(-c2ccccc2)c1=O)C(F)(F)F (configuration not stated) | -19.2 | -11.0 | -0.8 | -0.7 | 92.0* | 0.1 | 7.54*
Cc1nnc(SCSc2nnc(C)s2)s1 | 5.0 | -22.5 | 0.8 | 0.0 | -3.9 | -2.6 | /
O=[N+]([O-])c1cc(C(F)(F)F)ccc1NCCc1c[nH]c2ccc(O)cc12 | 11.7 | -28.5 | -2.0 | 11.7* | 8.0 | 1.0 | /
CCn1c(SCC(=O)Nc2nc(-c3ccc(C)cc3)cs2)nnc1-c1ccccc1O | -52.6 | -20.9 | 4.9 | -5.1 | 37.9* | 0.2 | >38
CCCc1nn(-c2ccccc2)c2c1C(c1cccs1)C(C#N)=C(N)O2 (configuration not stated) | 6.0 | -31.2 | -4.0 | -1.2 | 66.6* | 1.2 | 16.5*
CCOC(=O)/C(C#N)=C1/SC(C)C(=O)N1c1ccc(Br)cc1 (configuration not stated) | -8.6 | -20.8 | -8.3 | -1.8 | 31.7* | -0.2 | /
CC(=O)O/N=C1\C(=O)N(Cc2ccc(C)cc2)c2ccccc21 | / | -3.3 | / | -1.7 | / | / | /
CCOc1cc(/C=C2\COc3ccccc3C2=O)cc(Br)c1OCC(=O)N(C)C | 1.1 | -17.6 | 65.3* | -2.4 | 14.5 | 1.1 | /
CC(C)Nc1ncnc2c1ncn2[C@H]1CN(CCN2CCOCC2)C[C@@H](CO)O1 | / | / | / | -1.0 | / | / | /
Cc1[nH]n(-c2ccccc2)c(=O)c1C(c1cccc([N+](=O)[O-])c1)c1c(C)[nH]n(-c2ccccc2)c1=O | -50.1 | -27.8 | -4.6 | 4.2 | 84.9* | -1.7 | 4.8*
O=C(Nc1cccc(F)c1)N1CCC(c2ccccc2)CC1 | -12.0 | -16.6 | 0.3 | -0.4 | 37.7* | 1.5 | >38
CN(C)c1cc(-c2ccccc2)nc(-c2ccccc2)n1 | -8.4 | -1.9 | 2.0 | 0.0 | / | 0.6 | /
CCN(C(=O)COC(=O)CCC(=O)c1ccc(C)cc1)c1c(N)n(Cc2ccccc2)c(=O)[nH]c1=O | / | -21.9 | / | -3.6 | / | / | /
NS(=O)(=O)c1ccc(N=Cc2c(O)c3ccccc3oc2=O)cc1 | -5.2 | -28.0 | -6.1 | -2.8 | 36.6* | 0.9 | >38
CC(=O)C1=C(C)OC(N)=C(C#N)C1c1ccco1 (configuration not stated) | -4.1 | -4.7 | 1.5 | -0.4 | 4.5 | 0.5 | /
CC(C)c1nnc(NC(=O)c2nc(S(=O)(=O)Cc3ccccc3)ncc2Cl)s1 | -6.8 | -17.5 | 4.5 | -0.7 | 79.3* | -0.9 | >38
COC(=O)C1CCN(C(=O)C2CC(=O)N(c3ccc(C)c(Cl)c3)C2)CC1 (configuration not stated) | / | -31.8 | / | -1.8 | / | / | /
Cc1cc(O)ccc1-c1cccc2nccn12 | / | / | / | -6.2 | / | / | /
SMILES | Rv3671c inh | PrP 5UTR inh | BJeLR viability | FadD28 FP inh | RecA splice inh | UGM FP inh | GFP chromophore
COc1ccc(Cn2c3ccc(OC)cc3c3nc4ccccc4nc32)cc1 | 6.5 | -21.4 | -8.5 | -1.3 | -30.8 | 2.4 | /
N#CC1=C(N)C(C#N)(C#N)C(c2cccnc2)C2CN(C(=O)OCc3ccccc3)CC=C12 (configuration not stated) | -1.4 | -8.8 | -15.1 | -1.4 | 45.4* | 2.2 | 4.39*
c1coc(-c2nnc(-c3ccco3)nn2)c1 | -22.8 | -20.1 | 3.5 | 4.3 | 58.3* | 0.2 | 9.08*
O=C(NNC(=O)c1ccc(NC(=O)c2ccccc2)cc1)c1ccc(F)cc1 | -7.9 | -0.8 | 2.2 | -4.5 | -1.5 | 0.6 | /
COc1cc(NC(C)CCCN)c2ncccc2c1Oc1ccccc1 (configuration not stated) | -14.7 | -12.8 | 9.4 | -2.3 | 35.9* | / | 33.5*
CN(C)c1ccc([N+](=O)[O-])c([N+](=O)[O-])c1 | / | -9.0 | / | -0.8 | / | / | /
Cc1cc(=O)n(-c2ccc(O)cc2)[nH]1 | -178.6 | -16.1 | 2.5 | 0.3 | 97.1* | -0.5 | 2.21*
CC1(C(=O)Nc2ccc3c(c2)OCCO3)CCN1C(=O)C1(c2ccc(Cl)cc2)CC1 (configuration not stated) | / | / | / | -3.0 | / | / | /
Cc1cc(=O)cc(C)n1-c1ccc(O)cc1 | 6.7 | -27.8 | -1.9 | -4.0 | 0.0 | 0.6 | /
O=C(N/N=C/c1ccc([N+](=O)[O-])o1)c1ccc(O)cc1 | 4.1 | -18.1 | 18.0 | -0.7 | 55.8* | -1.7 | >38
C=CCOC(=O)C1=C(C)NC(=O)NC1c1ccc(OC(=O)c2ccco2)c(OC)c1 (configuration not stated) | -9.6 | -4.5 | 13.8 | 0.7 | 31.2* | 2.1 | >38
N#CCCn1[nH]c(-c2ccccc2)cc1=O | -168.7 | -35.6 | 11.5 | -3.5 | 97.1* | 1.9 | 5.08*
Cc1cccc(S(=O)(=O)C(C#N)c2nc3ccccc3nc2N2CCCC2)c1 (configuration not stated) | 2.2 | -13.7 | 7.0 | -6.3 | 44.7* | 0.9 | >38
CN(C(=O)c1cccc(NC(=O)Cc2ccc(NC(=O)C3CCCN(C(=O)C4CC4)C3)cc2)c1)C1CCC1 (configuration not stated) | / | -9.8 | / | -2.5 | / | / | /
CCc1nnc(N/N=C/c2cc(Br)c(O)cc2O)n1N | -60.2 | -67.7 | -2.2 | 1.3 | 40.3* | 1.8 | 32.4*
CC[C@@]1(O)C(=O)OCc2c1cc1n(c2=O)Cc2cc3ccccc3nc2-1 | -5.0 | / | 90.5* | / | -13.4 | 1.0 | /
COc1cc2[nH]c3c(N4CCN(c5ccccn5)CC4)ncnc3c2cc1OC | -4.9 | -21.6 | 13.6 | 9.1* | -5.1 | -0.5 | /
O=C(CNC(=O)c1ccccc1)N/N=C/c1ccc([N+](=O)[O-])o1 | -4.2 | -21.3 | -0.5 | -1.7 | 57.5* | 1.0 | >38
CC(=O)Nc1ccc2c(O)cc(S(=O)(=O)O)cc2c1 | / | -15.0 | / | 2.5 | / | / | /
